Over roughly 1,500 compounds, “Inhibition index” has its median near 0.17; the highest 2% begin near 1.3. Shown is part of a subset that was picked to be rich in the highest values.

The test system of the experiment is SARS-CoV-2. Nature of the experiment: Inhibition of cell viability relative to arbidol control (inhibition index > 1 indicates higher activity) measured by fluorescence (OD590nm) in Vero E6 cells infected with SARS-CoV-2 (strain BavPat1) at MOI 0.002 after 72hrs. The format is functional, Chlorocebus sabaeus, Vero C1008.
`C[C@]12CC[C@H](O)C[C@@H]1CC[C@@H]1[C@@H]2CC[C@]2(C)C(=O)CC[C@@H]12` [EPIANDROSTERONE] came in with an Inhibition index of 1.075. Turning to `CN1CCC(=C2c3ccccc3CC(=O)c3sccc32)CC1.O=C(O)/C=C/C(=O)O` [KETOTIFEN FUMARATE], the Inhibition index was 0.837. As for `CCOc1nc2cccc(C(=O)O)c2n1Cc1ccc(-c2ccccc2-c2nnn[nH]2)cc1`, the Inhibition index is on record as 1.166. In turn, `CCN(CC)CCCC(C)Nc1c2ccc(Cl)cc2nc2ccc(OC)cc12.Cl.Cl.O.O` (stereo not drawn) [QUINACRINE HYDROCHLORIDE] displayed an Inhibition index of -0.1724.

As to `CC(C)NNC(=O)c1ccncc1.O=P(O)(O)O` [IPRONIAZID PHOSPHATE], the Inhibition index turned out to be 0.02671. Take `C=CCc1ccccc1OCC(O)CNC(C)C.Cl` (stereo not drawn) [ALPRENOLOL HYDROCHLORIDE]: the Inhibition index is reported as 0.02886. Molecule `C[C@]12CCC(=O)C=C1CC[C@@H]1[C@@H]2[C@@H](O)C[C@@]2(C)[C@H]1CC[C@]2(O)C(=O)CO` [HYDROCORTISONE] had an Inhibition index of 0.1194. `CCSc1ccc2c(c1)N(CCCN1CCN(C)CC1)c1ccccc1S2.O=C(O)/C=C\C(=O)O` gave an Inhibition index of -0.4349. Molecule `CC(=O)[C@H]1CC[C@H]2[C@@H]3CC=C4C[C@@H](O)CC[C@]4(C)[C@H]3CC[C@]12C` [PREGNENOLONE] displayed an Inhibition index of 1.659. For the molecule `CC(C(=O)[O-])c1cccc(Oc2ccccc2)c1.CC(C(=O)[O-])c1cccc(Oc2ccccc2)c1.O.O.[Ca+2]` (stereo not drawn) [FENOPROFEN CALCIUM], the Inhibition index is 0.03953. Regarding `CC(O)C(=O)O.CCOc1ccc2nc3cc(N)ccc3c(N)c2c1`, the Inhibition index is given as 0.4974. Regarding `CC[N+](C)(CC)CCC[n+]1c(-c2ccccc2)c2cc(N)ccc2c2ccc(N)cc21.[I-].[I-]` [PROPIDIUM], the Inhibition index came to 0.2273. As to `CCCCc1oc2ccccc2c1C(=O)c1cc(I)c(OCCN(CC)CC)c(I)c1.Cl` [AMIODARONE HYDROCHLORIDE], the Inhibition index is recorded as -0.1051. As to `CC[C@H](C)C(=O)O[C@H]1C[C@@H](C)C=C2C=C[C@H](C)[C@H](CC[C@@H]3C[C@@H](O)CC(=O)O3)[C@H]21` [LOVASTATIN], the Inhibition index is listed as -0.07572.

Molecule `C=C1/C(=C\C=C2/CCC[C@]3(C)[C@@H]([C@H](C)CCCC(C)C)CC[C@@H]23)C[C@@H](O)C[C@@H]1O` [ALFACALCIDOL] had an Inhibition index of -0.1396. In turn, `CC(NCCc1ccc(O)cc1)C(O)c1ccc(O)cc1.Cl` (stereo not drawn) [RITODRINE HYDROCHLORIDE] registered an Inhibition index of 0.3972. Consider `NC(=O)c1cc[n+](CC2=C(C(=O)O)N3C(=O)[C@@H](NC(=O)[C@@H](c4ccccc4)S(=O)(=O)O)[C@H]3SC2)cc1.O.[Na+]`, for which the Inhibition index was 0.1703. The molecule `Cc1[nH]cnc1CN1CCc2c(c3ccccc3n2C)C1=O.Cl` [ALOSETRON HYDROCHLORIDE] yielded an Inhibition index of 0.152.

`C[C@@H]1C[C@H]2[C@@H]3C[C@H](F)C4=CC(=O)C=C[C@]4(C)[C@@]3(Cl)[C@@H](O)C[C@]2(C)[C@H]1C(=O)COC(=O)C(C)(C)C` [CLOCORTOLONE PIVALATE] displayed an Inhibition index of 0.111. As for `CCC(=O)OC(OP(=O)(CCCCc1ccccc1)CC(=O)N1C[C@H](C2CCCCC2)C[C@H]1C(=O)O)C(C)C` (stereo partly drawn), the Inhibition index is reported as 1.038. Take `C[C@]12CC[C@H]3C(=CCc4cc(O)ccc43)[C@@H]1CCC2=O` [EQUILIN]: the Inhibition index was 1.282. The molecule `C[C@]12CC[C@H](O)CC1=CC[C@@H]1[C@@H]2CC[C@]2(C)C(=O)CC[C@@H]12` [PRASTERONE] showed an Inhibition index of 0.9295. Consider `CCC1(c2cccc(O)c2)CCCCN(C)C1.Cl` (stereo not drawn) [MEPTAZINOL HYDROCHLORIDE], for which the Inhibition index is 1.137.

In turn, `CC1=C(/C=C/C(C)=C/C=C/C(C)=C\C(=O)O)C(C)(C)CCC1` [ISOTRETINOIN] showed an Inhibition index of 1.484.

On to `CC(=O)[N-]S(=O)(=O)c1ccc(N)cc1.O.[Na+]` [SULFACETAMIDE SODIUM], for which the Inhibition index is on record as 0.002362. `C#C[C@]1(O)CC[C@H]2[C@@H]3[C@H](C)CC4=C(CCC(=O)C4)[C@H]3CC[C@@]21C` [TIBOLONE] registered an Inhibition index of 0.3794.

Molecule `N[C@H]1CONC1=O` [LEVCYCLOSERINE] came in with an Inhibition index of 1.42. As for `Cl.N[C@@H]1CCCCN(c2c(F)cc3c(=O)c(C(=O)O)cn(C4CC4)c3c2Cl)C1` [BESIFLOXACIN HYDROCHLORIDE], the Inhibition index was 0.08463. `CN1CCN(C(c2ccccc2)c2ccccc2)CC1.Cl` [CYCLIZINE HYDROCHLORIDE] had an Inhibition index of 0.3956. In turn, `C[C@]12CC[C@@H]3c4ccc(O)cc4CC[C@H]3[C@@H]1CCC2=O` [ESTRONE] registered an Inhibition index of 0.9303. On to `CC(C)(C(=O)O)c1ccc(C(O)CCCN2CCC(C(O)(c3ccccc3)c3ccccc3)CC2)cc1.Cl` (stereo not drawn) [FEXOFENADINE HYDROCHLORIDE], for which the Inhibition index was found to be 0.6767.

For `CC1(C)O[C@@H]2C[C@H]3[C@@H]4C[C@H](F)C5=CC(=O)C=C[C@]5(C)[C@H]4[C@@H](O)C[C@]3(C)[C@]2(C(=O)CO)O1` [FLUNISOLIDE], the Inhibition index was determined as 0.0848. `C[C@H](O)[C@H](O)[C@H]1CNc2[nH]c(N)nc(=O)c2N1.Cl.Cl` [SAPROPTERIN DIHYDROCHLORIDE] yielded an Inhibition index of 0.4022.

The values above are taken from ChEMBL document CHEMBL4303097 (2020).
